This is a sample that favours compounds with a hit; in the whole collection about 3.8% have one here.
697 NFkB inh – lowers PMA/ionomycin-induced NF-kB signal in 697 B cells | 697 B-cell NF-kB luciferase reporter, 16 h | inhibition, % at 4 µM | hit rate 0.33% among 330,000 | AID 435022; in the data active = inhibition above about 35%
Jurkat NFkB inh – lowers PMA/ionomycin-induced NF-kB signal in Jurkat cells | PMA/ionomycin-induced NF-kB luciferase reporter, luminescence | inhibition, % at 4 µM | hit rate 0.53% among 330,000; in the data active = inhibition above about 50%
Shn3 3UTR inh – inhibitors of Schnurri-3 3'UTR reporter in osteoblasts; hit rate 0.52% among 360,000; inhibition, % at 12.5 µM; Clone20 osteoblast Shn3 3'UTR firefly luciferase, 24 h;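 active = mean inhibition of at least 75% with every replicate also reaching 75%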
Mdm2 MdmX PPI – inhibitors of human Mdm2/MdmX interaction; SaOS-2 split-luciferase Mdm2/MdmX complementation, luminescence; inhibition, % at 8 µM; hit rate 3% among 330,000;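 active = inhibition of at least 50% at 8 µM in the primary screen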
Gli-Sufu antag – blocks Gli-Sufu signaling in a luciferase reporter. Sufu-KO-LIGHT fibroblasts, Gli luciferase reporter luminescence. inhibition, % at 5 µM. hit rate 0.74% among 340,000. AID 588413;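 active = inhibition above about 55%, limit read from the data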
Mdm2-MdmX conf – confirmation of human Mdm2/MdmX interaction inhibitors; shares compounds with Mdm2 MdmX PPI; Mdm2-MdmX binding, luminescent assay; inhibition, % at 8 µM; hit rate 55% among 10,000; in the data active = inhibition above about 40%
Full FLuc ctr – full-length luciferase inhibition in Mdm2/MdmX counter-screen; hit rate 77% among 6,200; shares compounds with Mdm2 MdmX PPI; inhibition, % at 8 µM; SaOS-2 full-length luciferase counterscreen, luminescence;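 active = mean inhibition at 8 µM reaching about 37%, which flags the compound as non-specific, limit read from the data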;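 note: p53-null SaOS-2 cells with luciferase driven by a doxycycline-inducible promoter; compound on cells about two nights before reading with doxycycline added after day one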
Of the large screens only hits and unclear results are named; the others gave an inactive call (follow-up assays come after a bar, where shown).

Nc1ncc(Br)cc1S(=O)(=O)Nc1cc(C(F)(F)F)cc(C(F)(F)F)c1	Mdm2 MdmX PPI 79.0 | Mdm2-MdmX conf inactive | Full FLuc ctr 55.8
CCC/C(=C1/c2ccccc2C(=O)N1c1ccccc1)c1ccc2[nH]ccc2c1	Mdm2 MdmX PPI 59.1 | Mdm2-MdmX conf 52.4 | Full FLuc ctr 45.4
CCOC(=O)N1CCN(C(=O)/C=C/c2cccc([N+](=O)[O-])c2)CC1	none
CC(NCC(O)COC1CCC(C(C)(C)C)CC1)c1ccccc1 (stereo not given)	Mdm2 MdmX PPI 55.0 | Mdm2-MdmX conf inactive | Full FLuc ctr 77.1
COc1cccc(NC(=O)C2CCC(CNS(=O)(=O)c3cccc4cccnc34)CC2)c1 (stereo not given)	none
N#Cc1c(NCCN)nc(NCc2ccccc2)c2c1CCN(Cc1ccccc1)C2	none (no result: 697 NFkB inh, Jurkat NFkB inh, Mdm2 MdmX PPI)
CCCOCc1ccc(O)c2ncccc12	Mdm2 MdmX PPI 75 | Mdm2-MdmX conf 56 | Full FLuc ctr inactive
Cc1ccc(S(=O)(=O)N(C)C[C@H]2OCc3cn(nn3)CCCC(=O)N([C@H](C)CO)C[C@@H]2C)cc1	none (no result: 697 NFkB inh, Jurkat NFkB inh, Mdm2 MdmX PPI, Gli-Sufu antag)
CC(=O)Nc1ccc(/C(C)=N/Nc2nc(Nc3cccc4ccccc34)nc(N3CCOCC3)n2)cc1	Mdm2 MdmX PPI 54 | Mdm2-MdmX conf inactive
Cc1ccc(/C=N/N2C(=S)SC(C)(C)C2N(O)C(=O)Nc2ccc([N+](=O)[O-])cc2)cc1 (stereo not given)	Mdm2 MdmX PPI 67 | Mdm2-MdmX conf inactive
Cc1ccc2nc(N=C(N)N)nc(C)c2c1	Mdm2 MdmX PPI 51 | Mdm2-MdmX conf 44 | Full FLuc ctr 102
CCOC(=O)c1c(NC(=O)CN2C(=O)NC(C)(c3ccccc3)C2=O)sc(C)c1C (stereo not given)	Mdm2 MdmX PPI 71 | Mdm2-MdmX conf 58 | Full FLuc ctr 45
COc1ccc(/C=C2\CC/C(=C\c3ccc(OC)c(OC)c3)C2=O)cc1OC	none
COc1ccc(/C=N/N=C/c2ccc(OC)c(OC)c2)cc1OC	none
Cc1cc(C)c(Cn2ncn(-c3ccc(Br)cc3)c2=O)c(C)c1	none
C=CC[C@@H]1C=C[C@H](O/N=C/c2ccc(C(=O)N3[C@H](c4ccc(C)cc4)[C@@H](C)CC[C@H]3C(=O)OC)cc2)[C@@H](CO)O1	none (no result: Shn3 3UTR inh, Gli-Sufu antag)
O=C(Nc1ccc2nc3n(c(=O)c2c1)CCCCC3)c1ccccc1[N+](=O)[O-]	none
COc1ccc(-c2ccc3[nH]c4c(c3c2)CCN2C(=O)[C@@H]([C@H](C)O)[C@@H](N(C)C(=O)Nc3ccccc3)C[C@@H]42)cc1	none (no result: 697 NFkB inh, Jurkat NFkB inh, Mdm2 MdmX PPI, Gli-Sufu antag)
Cc1ccc2sc(N(CCCN(C)C)C(=O)c3ccc(S(=O)(=O)N(C)C4CCCCC4)cc3)nc2c1C	Mdm2 MdmX PPI 99 | Mdm2-MdmX conf 54 | Full FLuc ctr 67
Cc1ccc(N(Cc2cc(=O)[nH]c3ccccc23)C(=O)CCl)c(C)c1	Mdm2 MdmX PPI 100 | Mdm2-MdmX conf 100 | Full FLuc ctr 54
COCCNC(=O)C1(C)CCN(C(=O)c2ccc3sccc3c2)C1 (stereo not given)	none (no result: 697 NFkB inh, Jurkat NFkB inh, Mdm2 MdmX PPI, Gli-Sufu antag)
CCOc1cc(N2CCOCC2)c(OCC)cc1NC(=O)c1ccc(OC)c(S(=O)(=O)N2CCOCC2)c1	none
CCCc1cc(C(=O)O)c2ccccc2n1	none
CC(=O)Nc1nc(C)c(-c2csc(Nc3cccc(C(C)=O)c3)n2)s1	Shn3 3UTR inh 86, Mdm2 MdmX PPI 82 | Mdm2-MdmX conf 46 | Full FLuc ctr 41
COc1ccc(OCC(=O)Nc2cc3oc4ccccc4c3cc2OC)cc1	Mdm2 MdmX PPI 93 | Mdm2-MdmX conf 67 | Full FLuc ctr 89
COc1ccc(-n2c(C)cc(C(=O)CSc3ccc(NC(C)=O)cc3)c2C)cc1	none
CCCCCn1c(N2CCC(Cc3ccccc3)CC2)nc2c1c(=O)[nH]c(=O)n2C	Mdm2 MdmX PPI 58 | Mdm2-MdmX conf inactive
Cc1ccc(N/N=C(\C#N)C(N)=S)cc1C	Mdm2 MdmX PPI 64.3 | Mdm2-MdmX conf 52.9 | Full FLuc ctr 72.2
Cc1c(C(=O)N2CCC(C)CC2)oc2ccc3c(c12)C(O)CC1(CCCCC1)O3 (stereo not given)	Mdm2 MdmX PPI 75.6 | Mdm2-MdmX conf inactive
CN(Cc1ccc2nsnc2c1)C(=O)C1CCC(=O)N(CCc2ccccc2)C1 (stereo not given)	none (no result: 697 NFkB inh, Jurkat NFkB inh, Mdm2 MdmX PPI, Gli-Sufu antag)
Nc1[nH]n2c(=O)cc(-c3ccccc3)nc2c1N=Nc1ccc(S(N)(=O)=O)cc1	none
C=Cc1cnc([N+](=O)[O-])n1C	none (no result: 697 NFkB inh, Jurkat NFkB inh, Mdm2 MdmX PPI, Gli-Sufu antag)
Cc1ccc(NC(=O)/C(=C/c2cccc([N+](=O)[O-])c2)NC(=O)C2CCCCC2)c(C)c1	Mdm2 MdmX PPI 88 | Mdm2-MdmX conf inactive
